Assay results as given in the OligoGym collection.

target: ZNF100; test: pooled miR-30 sensor sort-seq; sequence = guide strand; conditions: shRNA
Further: reference of the scale not given here.

| Sequence | sensor-assay potency score (higher = more potent) |
| --- | --- |
| TTTCCTATACAAACCCTGCTGA | -0.0321 |
| TTTCTAGTATGTCTTATCTTAT | -1.12 |
| TAATTTGTTATCATGTTCTTTG | -0.537 |
| TTTGTAACTGTAAATTGTCATG | -1.22 |
| TTCTCCAGTATAACTTACCTTA | -0.393 |
| TTGAATTTGAAAATGTATGAAA | -0.873 |
| TATTTGTACAATATTTCTCAAG | -1.35 |
| TTAATTTGTTATCATGTTCTTT | -0.0243 |
| TTTGTTATCATGTTCTTTGTGC | 0.633 |
| TTCAAAATAAGACTGCACCAGA | 0.0757 |
| TTAGTGAGGGCTGAGGACCAGT | -0.895 |

target: ZNF135; test: as above; conditions: shRNA

| Sequence | sensor-assay potency score (higher = more potent) |
| --- | --- |
| TATTTCTTCAGAGATGCCTTGC | 0.235 |
| ATGAATATCAGAGTCAACCTGC | 0.469 |
| TTAAGCATTCGTGACATTCATA | -1.02 |
| TAGAACTGACAGTTTGACTTTG | -0.0496 |
| TTCTTCAGAGATGCCTTGCTTT | -0.404 |
| TGTTCGATAAGTGCTGAGCTGT | -0.66 |
| TTGCTTTAGAACTGACAGTTTG | -1.45 |
